Measured values taken from PubChem BioAssay AID594 (National Center for Advancing Translational Sciences (NCATS), 2007).
The whole screen tested about 59,000 compounds, of which about 30 (0.05%) were called active. The sample holds actives, similar compounds and a random draw of the others, so the mix is not that of the screen. No stated cut-off is given here; in the data, active means max dye-equivalent concentration above about 11 nM; inconclusive means between about 1.1 nM and that limit; inactive means weaker than that.

assay: qHTS Assay for Spectroscopic Profiling in Rhodamine Spectral Region; settings: Rhodamine-region fluorescence, 547/598 nm, Tris buffer
Excerpt: NIH Molecular Libraries Screening Centers Network [MLSCN] NIH Chemical Genomics Center [NCGC] […] Occasionally, the artifactual effect may originate from the compound#s own spectral or other biophysical properties which generally tend to track its assay concentration. Pre-screening/profiling the library with respect to the compounds# spectral properties should help one exclude false positives early on. While the most informative fluorescent profiling data set is obtained by performing a full excitation and emission scan of each well by using a monochromator-based plate reader, such an approach is practical only on a very limited scale as scanning each well requires long time. An alternative approach, applied here, is to perform plate reader scans using selected excitation and emission wavelength pairs to generate a multidimensional relational database that correlates compound concentration and the respective relative fluorescence intensity at a given wavelength set. A standard curve of rhodamine present on each plate as six-point concentration series, was used to compute a normalized fluorescence response, termed dye-equivalent concentration, for each compound at each concentration.
NCGC Assay Protocol Summary: Buffer: 100 mM Tris buffer, pH 8.0 Dye standard plate: The wells in columns 1 through 4 of a Kalypsys polypropylene 1536-well compound plate were filled with standard solutions of fluorophore corresponding to the spectral region of interest. Solutions of rhodamine were placed in the following wells: E1, F1: 3 mM, E2, F2: 300 uM, E3, F3: 30 uM, E4, F4: zero (DMSO), G1, H1: 3 uM, G2, H2: […], G3, H3: 300 nM, G4, H4: zero (DMSO). Assay Steps: Six uL of buffer were dispensed to 1536-well Greiner black plates. Compounds and dye standards (23 nL) were transferred via Kalypsys PinTool. The plates were incubated for 15 min at room temperature, and then read on ViewLux (Perkin-Elmer) High-throughput CCD imager using 547 nm and 598 nm excitation and emission filter set. Keywords: NIH Roadmap, MLSCN, MLI, MLSMR, qHTS, NCGC, Rhodamine , Fluorescent Profiling.

Max dye-equivalent concentration, inactive:
Cc1ccc(NC(=O)Cn2nc(C)c3ccccc3c2=O)c(C)c1
O=C(O)CCC(=O)Nc1ccc(N2CCOCC2)cc1
COc1ccc(S(=O)(=O)N2CCCC2)c(C)c1C
COc1ccc(CCNC(=O)CN2CCC(n3nnc4cc(F)ccc43)CC2)cc1OC
O=C(CN1CCN(c2ccccn2)CC1)NCc1cccs1
C/C(=C(\C#N)C(=O)NCCCN1CCOCC1)N(C)C
CC(=O)c1ccc(-n2nnnc2SCC(=O)N2CCN(C(=O)c3ccco3)CC2)cc1
C=CCc1cccc2cc(C(=O)N3CCN(C(=O)OCC)CC3)c(=O)oc12
CCOc1ccc(CN(Cc2ccco2)C(c2cccs2)c2nnnn2C(C)(C)C)cc1 (stereo not given)
Cc1ccc(SCc2cc(=O)[nH]c(N3CCCCC3)n2)cc1
COc1ccc(Cl)cc1S(=O)(=O)N1CCN(CC(=O)C(C)(C)C)CC1
COc1ccc(S(=O)(=O)NC2(C(F)(F)F)N=C3SCCN3C2=O)cc1 (stereo not given)
CCOC(=O)CSc1nc2c(sc(=S)n2CCc2ccccc2)c(=O)n1Cc1ccco1
Cc1cc(=O)oc(C)c1C(=O)NC1CC(C)(C)NC(C)(C)C1
CC(=O)OCc1cc2cc(C)ccc2[nH]c1=O
CC(C)C(c1nnnn1CCc1ccccc1)N1CCN(C(=O)c2ccco2)CC1 (stereo not given)
CC(C)C(=O)N1CCN(CCN=CC2=C(O)CC(c3ccco3)CC2=O)CC1 (stereo not given)
CCN(CC)CCNC(=O)C1c2ccccc2C(=O)N(C)C1c1cn(C)c2ccccc12 (stereo not given)
COc1ccc(Cl)cc1S(=O)(=O)Nc1cccc(C(=O)O)c1
CCNc1ncc2ncc(=O)n(Cc3cccc(OC)c3)c2n1
O=C(Nc1cccnc1)c1noc2c1CCCCC2
CNC(=O)c1cc2c(ccc3ccccc32)oc1=N
C[C@H](NC(=O)OC(C)(C)C)c1nnc(SCC(=O)Nc2ccc(Br)cc2)o1
O=C(c1cc(C(F)(F)F)cc(C(F)(F)F)c1)N1CCC[C@@]2(CCN(c3ccccn3)C2)C1
COc1ccc(C2C(C(=O)N3CCN(c4ccc(OC)cc4)CC3)c3ccccc3C(=O)N2C)cc1 (stereo not given)
O=C(CNS(=O)(=O)c1cccc(C(F)(F)F)c1)Nc1ccccc1F
Cc1ccccc1N1CC(c2nc3ccccc3[nH]2)CC1=O (stereo not given)
CCOCCN(C=O)c1cccc(OC)c1
CC(C)OC(=O)C(C#N)c1nc2ccccc2nc1N1CCN(Cc2ccccc2)CC1 (stereo not given)
O=C(OCC(O)C(O)COC(=O)c1ccccc1)c1ccccc1 (stereo not given)
CC(C)C[C@H](NC(=O)Nc1cccc(C(F)(F)F)c1)C(=O)O
CCC(=O)Nc1sc(C(=O)N2CCCCC2)c(C)c1C#N
CCn1c(NCCc2ccc(OC)c(OC)c2)nc2c1c(=O)n(C)c(=O)n2C
O=C(CSc1nnc(-c2ccc(NS(=O)(=O)c3ccccc3)cc2)o1)NCC1CCCO1 (stereo not given)
Cn1c(=O)c2c(nc(N3CCCCCC3)n2CC(O)COc2ccc(Cl)cc2)n(C)c1=O (stereo not given)
O=C(c1cc(C(F)(F)F)cc(C(F)(F)F)c1)N1CCC2(CCCN(c3ccccn3)C2)CC1
Cc1ccc(CN2C(=O)CCC2C(=O)NCCCN2CCCCC2C)cc1 (stereo not given)
COc1ccc(CC(=O)Nc2nc3n(n2)C(c2ccccc2)CC(=O)N3)cc1OC (stereo not given)
CC1CCCC(NC(=O)CN2CCN(Cc3ccc(Cl)cc3)C2=O)C1C (stereo not given)
COc1ccc(C(CNC(=O)c2cccnc2SC)N2CCOCC2)cc1 (stereo not given)
c1ccc2c(CNn3cnnc3)cccc2c1
CN(CC(=O)NC1CCCCC1)S(=O)(=O)c1ccc(Br)s1
COCCNC(=O)CSc1nc2c(n1-c1ccccc1)CCCC2
Cc1ccc(-n2nc3c(c2NC(=O)c2ccc4c(c2)OCO4)CSC3)c(C)c1
O=C(COc1ccc(F)cc1)N(CC1=CCS(=O)(=O)C1)c1ccccc1
COCCOC(=O)C1=C(C)Nc2nc(C)nn2C1c1ccccc1 (stereo not given)
O=C(CCn1c(=O)oc2ccccc21)Nc1ccon1
O=C(Nc1ccccc1)Nc1ccccc1C(=O)NCc1ccco1
CC1Cc2ccccc2N1C(=O)CSc1nc2ccccc2o1 (stereo not given)
CCc1ccccc1NC(=O)CSc1nnc([C@@H](NC(=O)OC(C)(C)C)C(C)C)o1
CCOC(=O)c1sc(=S)n2c1[nH]c(=O)c1ccc(C(=O)OC)cc12
Cc1nc2nc(CSc3nc4ccccc4s3)cc(=O)n2[nH]1
COc1ccc2oc(=O)c(C(=O)N3CCN(c4ccccc4F)CC3)cc2c1
Cc1ccc(C)c(NC(=O)C2CCCN2C(=O)OC(C)(C)C)c1 (stereo not given)
COCCn1c(=O)c(C)nc2cnc(N(C)C)nc21
